The supplement of paper PMC11219838
Unmarked numbers belong to inactive results.

test system: Caenorhabditis elegans L1 (N2); experiment: survival and reproduction score of C. elegans L1 (0: 0-10 living worms, 1: 11-20, 2: 21-50, 3: >50, 4: overgrown) (score 0-4); higher = more worms, less nematicidal, active = 1 or less; extreme values may be limits of the assay; conditions: 60 µM; 6 days; temperature: 20 °C
In short: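 Each 96-well well received about 20 synchronized N2 L1 worms of C. elegans, E. coli HB101 and liquid NGM, plus compound pinned to 60 µM final (0.6% v/v DMSO). Sealed plates were incubated with shaking at 200 rpm, 20 °C, for 6 days. Survival and reproduction were rated under a dissection microscope as an ordinal score of living worms per well, averaged across biological replicates. The scale spanned 0 (0–10 worms) to 4 (overgrown, starved), and there were two replicates.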

Row | SMILES | survival and reproduction score
1 | Clc1cccc(-c2nc(-c3ccc4c(c3)OCO4)no2)c1 | 4
2 | Cc1ccccc1CSc1nnc(-c2ccco2)n1C | 2
3 | Cc1cccc(-c2noc(COc3ccc(Br)cc3)n2)c1 | 4
4 | COC(=O)c1ccc(CSc2nnc(-c3ccc(OC)cc3)o2)cc1 | 4
5 | Clc1ccc(-c2noc(-c3cccnc3)n2)cc1 | 0 (active)
6 | CCCOc1ccc(-c2nc(-c3cccnc3)no2)cc1 | 0 (active)
7 | CCCC(=O)Nc1ccccc1-c1nc(-c2ccccn2)no1 | 4
8 | Cc1cc(OC(C)c2nc(-c3cccnc3)no2)ccc1Cl (stereo not given) | 4
9 | Cc1cc(C)cc(-c2nc(-c3ccc(Cl)cc3)no2)c1 | 4
10 | O=C(CSc1nnc(-c2cccc(Br)c2)o1)c1ccccc1 | 4
11 | CN(C)C(=O)c1ccccc1-c1nc(-c2ccccc2Cl)no1 | 4
12 | Cc1ccc(Cl)cc1NC(=O)CSc1nnc(-c2ccncc2)o1 | 4
13 | C#CCOc1ccc(-c2nc(-c3ccccc3)no2)cc1 | 0 (active)
14 | Cc1ccc(-c2noc(COc3ccc(Cl)cc3)n2)cc1 | 4
15 | Cc1ccccc1-c1nnc(SCc2ccccc2Cl)o1 | 4
16 | Cc1cc(OCc2nc(-c3ccncc3)no2)cc(C)c1Br | 4
17 | Cc1cc(C)cc(OCc2nc(-c3cc(C)nc4ccccc34)no2)c1 | 4
18 | O=C(CSc1nnc(-c2ccncc2)o1)Nc1cc(Cl)cc(Cl)c1 | 4
19 | CCOc1cc(-c2nc(-c3cccnc3)no2)cc(OCC)c1OCC | 4
20 | Cc1cccc(-c2noc(C3CCCCC3)n2)c1 | 3.5
